Test results taken from PubChem BioAssay (NCI).
“And” between values parts separate entries of the source, which are not always exact repeats. Equal entries are not always repeated. About 83,000 compounds went through this panel and 20% of them were active in at least one assay; those are over-represented in the sample as a whole.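 Assay: single dose, 48 h. Readout: percent growth (0 = no net growth; negative = cell death). Active: <10.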 The source made the active and inactive calls.

These compounds were tested on TK-10 renal (assay: NCI-60 one-dose screen, 48 h (100 = growth as untreated, 0 = no growth, -100 = all killed)). Conditions: 10 µM unless noted.

| SMILES | growth |
| --- | --- |
| Cc1ccc(/C=N/Nc2cc(C)c3ccccc3n2)s1 | -63.7% [100 µM] (active) and -75.8% [100 µM] (active) |
| COc1ccc2c3c(c(=O)n(C)c2c1OC)C=CC(C)(C)O3 | 8.86% [100 µM] (active) and 15% [100 µM] (inactive) |
| CC(C)=CCC/C(C)=C/CC/C(C)=C/CC/C(C)=C/C=C/C=C(\C)CC/C=C(\C)CC/C=C(\C)CCC=C(C)C | 106% [100 µM] (inactive) and -87% [100 µM] (active) |
| CCOc1cc2c(cc1O)/C(=N\N)C[C@@H]1[C@@H]2CC[C@]2(C)[C@@H](O)CC[C@@H]12 | 36.7% [100 µM] (inactive) and -97% [100 µM] (active) |
| Cc1sccc1C(=S)Nc1ccc(Cl)c(/C=N/OC(C)(C)C)c1 | -91.4% [100 µM] (active) and -90.7% [100 µM] (active) |
| CC(=O)O[C@@H]1C[C@@]2(C)[C@@H]3CC=C4[C@@H](C[C@H](O)C(=O)C4(C)C)[C@]3(C)C(=O)C[C@]2(C)[C@H]1[C@@](C)(O)C(=O)/C=C/C(C)(C)OC(C)=O | -62% [100 µM] (active) and -91% [100 µM] (active) |
| C#CCn1c2c(c3ccccc3c1=O)C(=O)c1ccccc1-2 | 17.2% [100 µM] (inactive) and -69.9% [100 µM] (active) |
| COc1cc2c(cc1O)Cc1c-2[n+](C)cc2cc(OC)c(OC)cc12 | 89.2% [100 µM] (inactive) and 4.86% [100 µM] (active) |
| CC(C)C1OC23CCCCC2C(C#N)(C#N)C1(C#N)C(=N)O3 (centres undefined) | 39.7% [100 µM] (inactive) |
| CC(=O)Nc1c(C)cc2c(nc3n2CCC3OC(C)=O)c1[N+](=O)[O-] (centres undefined) | 120% [100 µM] (inactive) and 104% [100 µM] (inactive) |
| NNC1=N/C(=C\c2ccco2)C(Cl)=N1 | 67% [100 µM] (inactive) and 2.87% [100 µM] (active) |
| Cc1ccnc2[nH]c(-c3ccc(F)cc3)cc(=O)c12 | 66.3% [100 µM] (inactive) and 16.9% [100 µM] (inactive) |
| CC#CC#C/C=C1/C=CC2(CCCCO2)O1 (centres undefined) | 112% [100 µM] (inactive) and -41.5% [100 µM] (active) |
| CC1OC(OC2C(O[C@H]3CC[C@@]4(C)C(=CC[C@H]5[C@@H]6C[C@@H]7O[C@]8(CC[C@H](C)CN8)[C@@H](C)[C@@H]7[C@@]6(C)CC[C@@H]54)C3)OC(CO)C(O)C2OC2OC(CO)C(O)C(O)C2O)C(O)C(O)C1O (some centres undefined) | 95.2% [100 µM] (inactive) and -95% [100 µM] (active) |
| C=C1CC(O)C2C(=C)C(=O)OC2C2C(C)C(=O)CC12 (centres undefined) | -95.6% [100 µM] (active) and -97% [100 µM] (active) |
| N#Cc1c(SCc2ccccc2)nc(-c2ccccc2)[nH]c1=S | 9.89% [100 µM] (active) and 3.82% [100 µM] (active) |
| N#CC1=C(N)OC(c2cccc([N+](=O)[O-])c2)C1(C#N)C#N (centres undefined) | -66.6% [100 µM] (active) and -87.5% [100 µM] (active) |
| CN(C)CCNc1ccc(NCC[N+](C)(C)Cc2ccc([N+](=O)[O-])cc2)c2c1C(=O)c1c(O)ccc(O)c1C2=O | 91.1% [100 µM] (inactive) and -23.2% [100 µM] (active) |
| CC(=O)NC(CS/N=N/c1nc[nH]c1C(N)=O)C(=O)O (centres undefined) | 7.53% [100 µM] (active) and 4.2% [100 µM] (active) |
| O=C1NC(=S)NC1C(Cc1ccccc1)c1ccco1 (centres undefined) | 80.1% [100 µM] (inactive) and 73% [100 µM] (inactive) |
| CCCC(=O)Oc1c2ccsc2c(OC(=O)CCC)c2ccsc12 | -72.5% [100 µM] (active) and -100% [100 µM] (active) |
| COc1cc(Nc2ccc3c(c2)CCC3)nc(OC)n1 | 53.3% [100 µM] (inactive) and -39.4% [100 µM] (active) |
| O=C(CCc1ccccc1)On1c(-c2ccccc2)nc2ccccc2c1=S | 9.44% [100 µM] (active) and -36.2% [100 µM] (active) |
| O=c1c(-c2ccc3c(c2)OCO3)coc2c3c(ccc12)OCO3 | -27.5% [100 µM] (active) and -100% [100 µM] (active) |
